Assay results reported in ChEMBL document CHEMBL3988442, “University of Dundee, Small-Polar-MMV Screening Library” (2021).
For some assays here: Results with a measured potency or affinity are listed apart.

Assays:
Design in all cases: scale not given: direction of the effect not stated beside the values
[1] = target: Protein translocase subunit SecA (Escherichia coli (strain K12)) (UniProt P10408); assay: Assay to Identify E. coli SecA ATPase Inhibitors; assay type: functional; conditions: 30 µM
[2] = target: T1, Ubiquitin-activating enzyme e1, putative (Leishmania donovani (strain BPK282A1)) (UniProt E9BSI1); assay: Leishmania donovani Ubiquitin Activating Enzyme (LdE1); assay type: functional; conditions: 30 µM
T1 sequence (whole entry): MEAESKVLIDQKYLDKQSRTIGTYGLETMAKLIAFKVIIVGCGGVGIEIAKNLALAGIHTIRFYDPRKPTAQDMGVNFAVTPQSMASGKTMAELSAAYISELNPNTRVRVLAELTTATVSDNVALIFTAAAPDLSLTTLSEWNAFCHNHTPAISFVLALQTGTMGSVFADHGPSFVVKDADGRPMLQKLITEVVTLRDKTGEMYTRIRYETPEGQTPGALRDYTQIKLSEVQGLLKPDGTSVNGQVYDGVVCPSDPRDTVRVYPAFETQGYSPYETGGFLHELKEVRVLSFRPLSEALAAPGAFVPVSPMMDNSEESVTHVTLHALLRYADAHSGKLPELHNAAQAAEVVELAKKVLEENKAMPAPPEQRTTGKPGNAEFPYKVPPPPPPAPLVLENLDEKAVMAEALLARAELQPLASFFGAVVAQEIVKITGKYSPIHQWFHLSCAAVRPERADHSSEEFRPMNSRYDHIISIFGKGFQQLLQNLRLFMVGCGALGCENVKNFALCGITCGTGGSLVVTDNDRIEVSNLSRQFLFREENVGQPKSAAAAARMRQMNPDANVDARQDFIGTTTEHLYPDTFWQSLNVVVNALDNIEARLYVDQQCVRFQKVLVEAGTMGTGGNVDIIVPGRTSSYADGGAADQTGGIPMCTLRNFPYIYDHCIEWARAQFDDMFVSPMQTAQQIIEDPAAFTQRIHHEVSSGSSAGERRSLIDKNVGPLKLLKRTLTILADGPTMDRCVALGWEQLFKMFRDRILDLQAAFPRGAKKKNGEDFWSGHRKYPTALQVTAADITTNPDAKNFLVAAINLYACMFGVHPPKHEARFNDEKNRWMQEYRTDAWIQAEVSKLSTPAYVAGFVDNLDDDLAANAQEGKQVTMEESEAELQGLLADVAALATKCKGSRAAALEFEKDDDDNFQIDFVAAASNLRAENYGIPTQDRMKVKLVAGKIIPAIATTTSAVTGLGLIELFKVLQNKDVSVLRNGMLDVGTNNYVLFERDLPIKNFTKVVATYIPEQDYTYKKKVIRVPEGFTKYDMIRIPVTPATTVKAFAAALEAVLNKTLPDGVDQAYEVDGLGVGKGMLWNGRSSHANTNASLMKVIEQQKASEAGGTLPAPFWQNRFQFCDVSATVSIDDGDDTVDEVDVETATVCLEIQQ

[3] = target: AMP-activated protein kinase, AMPK (Homo sapiens) (UniProt P54646+O43741+P54619+Q9UGJ0+Q9Y478+Q13131+Q9UGI9); assay: AMP-dependent Kinase enzyme assay. An in vitro enzyme assay that detects ADP turnover that is directly proportional to AMPK activity. This uses naive AMPK that is activated during the assay with MK-8722; assay type: functional; conditions: 30 µM
[4] = target: Sialic acid-binding Ig-like lectin 9 (Homo sapiens) (UniProt Q9Y336); assay: Hs-Siglec9 ALPHAscreen SOP 20170721; conditions: 10 µM
Trypanosoma cruzi = assay: Trypanosoma cruzi phosphomannomutase and mannose-1-phosphate guanylyltransferase assay; assay type: functional; conditions: 10 µM
[5] = target: T2, Arginase-2, mitochondrial (Homo sapiens) (UniProt P78540); assay: in vitro enzyme assay to detect the production of urea directly proportional to the activity of Arginase II; assay type: functional; conditions: 33.3 µM; further: in the data most compounds retested in dose-response had high values
T2 sequence (whole entry): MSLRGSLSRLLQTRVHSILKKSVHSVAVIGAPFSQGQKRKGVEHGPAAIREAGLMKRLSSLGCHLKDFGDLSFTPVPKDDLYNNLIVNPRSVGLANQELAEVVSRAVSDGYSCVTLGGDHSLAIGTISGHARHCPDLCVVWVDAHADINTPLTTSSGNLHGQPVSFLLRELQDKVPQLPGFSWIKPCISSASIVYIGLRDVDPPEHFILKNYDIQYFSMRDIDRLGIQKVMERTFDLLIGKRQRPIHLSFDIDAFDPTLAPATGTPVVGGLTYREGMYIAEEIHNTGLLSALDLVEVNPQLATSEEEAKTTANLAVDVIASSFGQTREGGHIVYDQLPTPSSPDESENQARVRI

[6] = target: T3, Proteasome subunit beta (Trypanosoma cruzi) (UniProt O96673); assay: Trypanosoma cruzi proteasome chymotrypsin-like activity (TcProtChymo) assay.; further: in the data most compounds retested in dose-response had high values; assay type: functional; conditions: 9.37 µM
T3 sequence (whole entry): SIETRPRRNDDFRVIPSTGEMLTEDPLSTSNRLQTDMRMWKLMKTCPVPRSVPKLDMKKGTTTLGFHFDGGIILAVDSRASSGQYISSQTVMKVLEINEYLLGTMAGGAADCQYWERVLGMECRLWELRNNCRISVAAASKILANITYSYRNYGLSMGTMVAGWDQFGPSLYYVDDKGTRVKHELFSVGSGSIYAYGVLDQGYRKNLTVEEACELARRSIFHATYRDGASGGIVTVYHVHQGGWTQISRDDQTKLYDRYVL

Homo sapiens = organism: Homo sapiens; assay: To identify inhibition of the IFN signalling (Jak-Stat) pathway via expression of an eGFP reporter gene under the control of an IFN-stimulated response element (ISRE) containing MxA promoter.; assay type: functional; conditions: 30 µM
[7] = target: T4, Tyrosyl-tRNA synthetase, putative (Trypanosoma cruzi (strain CL Brener)) (UniProt Q4DSP6); assay: Trypanosoma cruzi tyrosyl tRNA synthetase (TcYRS) _High Tyrosine SOP; assay type: functional; conditions: 30 µM; further: in the data most compounds retested in dose-response had high values
T4 sequence (whole entry): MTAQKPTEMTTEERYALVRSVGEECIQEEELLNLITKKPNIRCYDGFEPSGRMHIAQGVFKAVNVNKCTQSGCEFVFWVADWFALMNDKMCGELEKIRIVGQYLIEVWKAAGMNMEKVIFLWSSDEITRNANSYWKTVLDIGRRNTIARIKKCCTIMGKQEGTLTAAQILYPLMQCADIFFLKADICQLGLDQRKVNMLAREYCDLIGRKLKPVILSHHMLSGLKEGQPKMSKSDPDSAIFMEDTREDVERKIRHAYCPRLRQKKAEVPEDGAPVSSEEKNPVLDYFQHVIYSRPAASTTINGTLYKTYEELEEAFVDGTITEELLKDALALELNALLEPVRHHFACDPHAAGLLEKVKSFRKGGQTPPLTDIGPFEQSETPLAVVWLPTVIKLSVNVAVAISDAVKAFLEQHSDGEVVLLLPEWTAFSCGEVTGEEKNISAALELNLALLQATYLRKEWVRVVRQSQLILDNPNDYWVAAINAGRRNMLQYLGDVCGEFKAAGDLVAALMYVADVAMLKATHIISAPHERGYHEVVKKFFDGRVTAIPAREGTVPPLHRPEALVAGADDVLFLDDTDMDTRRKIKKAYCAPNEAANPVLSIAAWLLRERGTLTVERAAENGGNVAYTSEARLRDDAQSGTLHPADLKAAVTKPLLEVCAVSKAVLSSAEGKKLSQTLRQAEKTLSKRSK

[8] = target: T4, Tyrosyl-tRNA synthetase, putative (Trypanosoma cruzi (strain CL Brener)); assay: Trypanosoma cruzi tyrosyl tRNA synthetase (TcYRS) SOP; assay type: functional; conditions: 30 µM
[9] = target: Chromo domain-containing protein 1 (Saccharomyces cerevisiae (strain ATCC 204508 / S288c) (Baker's yeast)) (UniProt P32657); assay: ScCHD-1 Enzyme Inhibition Assay; assay type: functional; conditions: 30 µM; further: in the data most compounds retested in dose-response had high values
Chromo domain-containing protein 1 (Saccharomyces cerevisiae (strain ATCC 204508 / S288c) (Baker's yeast)), sequence (P32657 whole entry, the tested form may be a part): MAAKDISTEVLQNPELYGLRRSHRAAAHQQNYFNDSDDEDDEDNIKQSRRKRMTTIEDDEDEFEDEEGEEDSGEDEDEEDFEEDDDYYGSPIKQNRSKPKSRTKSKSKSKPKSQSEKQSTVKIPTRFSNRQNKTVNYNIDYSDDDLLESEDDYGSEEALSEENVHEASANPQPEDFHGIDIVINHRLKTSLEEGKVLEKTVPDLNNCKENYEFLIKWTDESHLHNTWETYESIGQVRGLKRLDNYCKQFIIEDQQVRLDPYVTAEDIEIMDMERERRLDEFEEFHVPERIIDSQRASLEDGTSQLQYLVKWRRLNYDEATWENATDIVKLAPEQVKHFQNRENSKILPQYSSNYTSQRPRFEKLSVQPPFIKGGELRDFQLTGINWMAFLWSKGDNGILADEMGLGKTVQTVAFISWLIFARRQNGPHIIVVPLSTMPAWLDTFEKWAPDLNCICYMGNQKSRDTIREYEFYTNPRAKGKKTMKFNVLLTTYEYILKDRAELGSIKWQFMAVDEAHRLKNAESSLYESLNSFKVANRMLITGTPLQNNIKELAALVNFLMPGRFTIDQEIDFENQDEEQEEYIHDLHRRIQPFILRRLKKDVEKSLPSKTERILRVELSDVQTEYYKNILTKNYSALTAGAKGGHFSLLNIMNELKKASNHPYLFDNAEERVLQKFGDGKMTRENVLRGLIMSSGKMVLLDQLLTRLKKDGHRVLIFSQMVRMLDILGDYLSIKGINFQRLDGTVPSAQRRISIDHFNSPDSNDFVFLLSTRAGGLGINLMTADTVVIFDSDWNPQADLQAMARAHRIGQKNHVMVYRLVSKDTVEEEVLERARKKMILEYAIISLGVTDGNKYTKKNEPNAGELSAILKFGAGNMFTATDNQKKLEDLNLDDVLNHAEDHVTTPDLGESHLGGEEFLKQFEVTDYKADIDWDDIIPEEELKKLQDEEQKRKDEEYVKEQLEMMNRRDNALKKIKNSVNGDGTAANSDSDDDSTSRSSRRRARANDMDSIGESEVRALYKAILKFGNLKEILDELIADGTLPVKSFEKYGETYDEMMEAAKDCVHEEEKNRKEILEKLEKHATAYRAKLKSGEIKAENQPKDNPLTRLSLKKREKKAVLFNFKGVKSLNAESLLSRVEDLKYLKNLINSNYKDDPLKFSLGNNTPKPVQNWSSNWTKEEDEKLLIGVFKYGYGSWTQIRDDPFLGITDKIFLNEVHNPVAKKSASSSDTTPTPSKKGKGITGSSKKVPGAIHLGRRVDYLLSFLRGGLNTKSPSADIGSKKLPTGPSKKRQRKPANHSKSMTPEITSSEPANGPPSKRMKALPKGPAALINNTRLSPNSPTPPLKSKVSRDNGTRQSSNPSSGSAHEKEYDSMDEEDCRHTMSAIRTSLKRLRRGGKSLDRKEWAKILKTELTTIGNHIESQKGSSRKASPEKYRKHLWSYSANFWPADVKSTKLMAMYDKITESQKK

Sialic acid-binding Ig-like lectin 9 (Homo sapiens), sequence (Q9Y336 whole entry): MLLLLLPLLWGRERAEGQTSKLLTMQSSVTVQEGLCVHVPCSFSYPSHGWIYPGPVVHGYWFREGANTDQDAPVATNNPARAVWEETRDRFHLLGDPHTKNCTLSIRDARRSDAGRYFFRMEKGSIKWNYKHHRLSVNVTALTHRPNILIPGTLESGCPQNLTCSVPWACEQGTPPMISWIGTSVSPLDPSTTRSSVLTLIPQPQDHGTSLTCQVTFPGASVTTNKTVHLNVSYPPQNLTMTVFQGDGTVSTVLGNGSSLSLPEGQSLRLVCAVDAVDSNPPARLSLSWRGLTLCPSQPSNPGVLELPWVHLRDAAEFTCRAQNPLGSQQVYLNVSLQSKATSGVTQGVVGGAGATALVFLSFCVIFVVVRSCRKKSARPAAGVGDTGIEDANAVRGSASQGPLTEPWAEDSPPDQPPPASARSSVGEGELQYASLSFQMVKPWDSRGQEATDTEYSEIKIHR
Protein translocase subunit SecA (Escherichia coli (strain K12)), sequence (P10408 whole entry): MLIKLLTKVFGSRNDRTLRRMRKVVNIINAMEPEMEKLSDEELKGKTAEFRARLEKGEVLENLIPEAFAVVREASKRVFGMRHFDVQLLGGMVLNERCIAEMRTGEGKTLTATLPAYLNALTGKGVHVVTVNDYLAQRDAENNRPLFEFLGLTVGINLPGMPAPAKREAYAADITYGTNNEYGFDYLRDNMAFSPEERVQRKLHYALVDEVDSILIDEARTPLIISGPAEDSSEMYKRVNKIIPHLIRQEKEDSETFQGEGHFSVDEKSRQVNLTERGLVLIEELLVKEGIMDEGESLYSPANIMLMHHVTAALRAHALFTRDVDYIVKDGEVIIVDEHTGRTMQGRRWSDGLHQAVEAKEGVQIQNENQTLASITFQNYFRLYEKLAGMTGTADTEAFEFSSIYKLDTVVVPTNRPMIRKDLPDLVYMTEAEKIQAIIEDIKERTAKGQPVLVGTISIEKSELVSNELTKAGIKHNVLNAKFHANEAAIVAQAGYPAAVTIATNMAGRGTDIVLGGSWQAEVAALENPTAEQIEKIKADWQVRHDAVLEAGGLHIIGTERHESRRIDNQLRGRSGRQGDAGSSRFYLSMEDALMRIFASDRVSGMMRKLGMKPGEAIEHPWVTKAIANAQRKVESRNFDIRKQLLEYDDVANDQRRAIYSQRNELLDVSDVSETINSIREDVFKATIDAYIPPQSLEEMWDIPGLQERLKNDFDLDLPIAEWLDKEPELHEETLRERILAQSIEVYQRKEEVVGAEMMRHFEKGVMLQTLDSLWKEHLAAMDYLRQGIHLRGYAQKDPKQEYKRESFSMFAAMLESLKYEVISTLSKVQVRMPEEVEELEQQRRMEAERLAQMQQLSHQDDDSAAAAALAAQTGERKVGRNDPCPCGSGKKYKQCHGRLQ

Row | SMILES | Percent Effect [1] [%] | Percent Effect [2] [%] | Percent Effect [3] [%] | Percent Effect [4] [%] | Percent Effect (Trypanosoma cruzi) [%] | Percent Effect [5] [%] | Percent Effect [6] [%] | Percent Effect (Homo sapiens) [%] | Percent Effect [7] [%] | Percent Effect [8] [%] | Percent Effect [9] [%]
1 | CCc1ncncc1C(=O)N1CCN(Cc2c(C)noc2C)CC1 | -5.8 | 13.2 | -4.4 | 4.23 | 2.89 | 0.36 | 3.98 | -0.539 | 7.39 | 16.1 | -0.381
2 | Cc1ccc2c(ccn2CC(=O)NC[C@@H]2CCCN3CCCC[C@H]23)c1 | -5.2 | 28 | -5.58 | 4.06 | 5.5 | -6.16 | 16.3 | -4.16 | 4.23 | 12.8 | -11.5
3 | O=C(Cc1c[nH]c2ccccc12)N1CCN(C(=O)c2ccoc2)CC1 | -2.06 | 13.2 | 1.95 | -3.58 | 0.487 | 14.2 | 12.9 | 21.1 | 7.45 | 18.2 | -2.68
4 | O=C(Nc1ccnc(OC2CCOC2)c1)C1CCC1 (stereo not given) | -2.23 | -4.17 | -0.181 | 4.31 | -6.32 | 1.32 | 13.3 | 5.01 | -2.1 | -5.13 | 6.48
5 | CNC(=O)NC(=O)Cn1cc(-c2ccccc2)cn1 | -4.72 | 6.33 | 12.6 | 5.24 | -5.03 | -1.07 | 8.23 | 17.1 | 2.08 | 10.1 | -4.57
6 | Cc1noc(C(C)N2CCN(CCC(=O)N3CCCCC3)CC2)n1 (stereo not given) | -2.79 | 10.5 | -2.48 | 3.61 | 4.19 | -16.6 | 9.68 | 21.2 | 3.19 | 15.6 | -5.47
7 | CCOc1ccc(Cl)c(C(=O)N2CCN(c3cnccn3)CC2)n1 | -4.82 | 23.4 | -2.68 | 6.96 | 8.43 | 1.42 | 15.5 | 17.5 | 10.7 | 24.4 | -12.4
8 | O=C1CC(c2ccccc2F)c2c(n3ccsc3nc2=O)N1 (stereo not given) | -2.59 | 9.33 | 1.41 | 7.25 | 2.95 | -5.46 | 7.76 | 2.76 | 4.23 | 12.8 | -9.93
9 | Cc1nc(C)n(CC2CCCN(CCCOc3ccccc3)C2)n1 (stereo not given) | -3.18 | 1.27 | 8.34 | 3.65 | -0.718 | 1.07 | -1.37 | -1.23 | 3.12 | 12.7 | -5.2
10 | CCc1nc(CN2CCCN(C(=O)C(C)COC)CC2)cs1 (stereo not given) | -1.87 | 26 | -9.16 | 1.76 | 3 | 3.92 | 17.2 | 10.8 | 9.71 | 21.9 | -10.9
